Source: PubChem BioAssay AID1845226 (National Center for Advancing Translational Sciences (NCATS), 2023)
Records with an inconclusive call do not appear. The source made the active and inactive calls. The call rests on the fitted dose curve; in most records, active means well fitted inhibition curve with a large enough effect; inconclusive means small, poorly fitted or top-dose-only effect; inactive means no such curve, though single readings can be large or run the other way.

Experiment: Confirmatory fluorescence-based thiol-reactive (MSTI) qHTS assay for identification of artifact compounds
Details: MSTI thiol-reactivity probe, 1 h; series mostly up to 39.2 µM; activity change, negative = inhibition: at the top concentration
Outline: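 Compounds, dosed in qHTS format, were mixed with 4 uM MSTI probe in 1X PBS pH 7.4 containing 2% DMSO. After 1 hour at room temperature in the dark, fluorescence was measured.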
Potency means the concentration at half of the fitted maximal effect.

Row | Compound | activity change, negative = inhibition | Potency
1 | CC(C)(C)C(=O)NC1(C(F)(F)F)C(=O)Nc2c1c(=O)[nH]c(=O)n2-c1ccccc1 (stereo not given) | 8.65% (inactive) | 
2 | O=C(O)CCc1c2ccc(=O)c(O)c-2oc2c(O)c(O)ccc12 |  | 1.09 µM (active)
3 | COc1ccccc1N1CCN(c2ncnc3c2cnn3-c2ccc(C)cc2)CC1 | 19.1% (inactive) | 
4 | CCSc1ncc(Cl)c(C(=O)Nc2c(C(=O)Nc3cccc(C)c3)oc3ccccc23)n1 | 6.11% (inactive) | 
5 | CCc1ccc2c(O)c3c(cc2c1C(=O)OC)C(=O)c1c(O)ccc(O)c1C3=O |  | 0.386 µM (active)
6 | O=C(COc1cccc(Cl)c1)N1CCC(c2nc3ccccc3o2)CC1 | 40.2% (inactive) | 
7 | Cc1ccc(C)c(N2CCN(Cc3csc(C)c3)CC2)c1 | 15.4% (inactive) | 
8 | CCCN(C(=O)Cc1c(C(=O)O)[nH]c2ccc(Cl)cc12)c1ccc(OCC)cc1 | 158% (inactive) | 
9 | Cc1cc(N[S+](=O)([O-])c2ccc(NC(=O)Cc3ccc(Cl)nc3)cc2)no1 | 20.7% (inactive) | 
10 | Cc1ccc(Cn2ccc(NC(=O)c3cc(-c4ccc(Cl)c(Cl)c4)on3)n2)cc1 | 175% (inactive) | 
11 | CCCCCn1c(=O)[nH]c2cc(C(=O)Nc3ccc(F)cc3)ccc2c1=O | 188% (inactive) | 
12 | COC(=O)[C@@H]1[C@H]2C[C@H]3c4[nH]c5cc(OC)ccc5c4CCN3C[C@@H]2C[C@@H](OC(=O)c2cc(OC)c(OC)c(OC)c2)[C@@H]1OC |  | 7.91 µM (active)
13 | Clc1ccc(CNc2cc(-c3ccc4c(c3)OCO4)ncn2)cc1 | 124% (inactive) | 
14 | COc1ccc(N2C(=O)CSC23C(=O)N(CC(N)=O)c2ccccc23)cc1 (stereo not given) | 23.4% (inactive) | 
15 | Cc1ccc(OCCn2c(CCNC(=O)OC(C)(C)C)nc3ccccc32)cc1 | -2.7% (inactive) | 
